# Screens (PubChem BioAssay)
# BAZ2B inh: qHTS Assay for Inhibitors of BAZ2B; AlphaScreen BAZ2B-H3K14Ac peptide displacement; Potency, µM (titrated, usually from 114 µM), hits mostly inhibitors; 360,000 compounds, 4.4% hits; further: nearly all actives have a fitted effect of over 60% in size
#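 Compounds, titrated to a top concentration of 110 uM, were incubated 30 min at room temperature with preformed BAZ2B/acetyl-K14 H3 peptide complex (50 nM each). Proximity signal was measured by AlphaScreen after 20 min with beads.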
# GLS inh: qHTS for Inhibitors of Glutaminase (GLS); GLS enzymatic activity, qHTS titration; Potency, µM (doses to about 45.5 µM), most hits filed as inhibitors; 410,000 compounds, 0.21% hits
#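 Coupled fluorescence readout: glutamate oxidase/HRP/Amplex Red detect glutamate formed by hKGA from L-glutamine (1 mM solution added). Buffer 45 mM KH2PO4 pH 8.2, 0.02% Tween-20; reads at t0 and 30 min RT.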
# JMJD2A Tudor inh: qHTS Assay for Inhibitors of JMJD2A-Tudor Domain. AlphaScreen JMJD2A-Tudor / H3K4me3 peptide binding. Potency, µM (series often up to 114 µM), hits mostly inhibitors. Lysine-specific demethylase 4A (Homo sapiens), O75164. 390,000 compounds, 4.4% hits; further: nearly all actives have a fitted effect of over 50% in size
# G9a block: qHTS Assay for Inhibitors of Histone Lysine Methyltransferase G9a. G9a H3K9 monomethylation, AlphaScreen, 2 h. Potency, µM (doses to about 102 µM), hits mostly inhibitors. 350,000 compounds, 8.8% hits; further: nearly all actives have a fitted effect of over 75% in size
#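 G9a (20 nM) was preincubated 15 min with compound, then reacted 2 h at room temperature with 500 nM biotin-H3K9 peptide and 20 µM SAM. Monomethyl-H3K9 detected by AlphaScreen using anti-H3K9me1 antibody.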
# HP1b chromo inh: HTS for Inhibitors of HP1-beta Chromodomain Interactions with Methylated Histone Tails; Potency, µM (highest dose often 114 µM), most hits filed as inhibitors; AID 540317, 2011; AlphaScreen HP1-beta / biotin-H3K9me3 peptide binding; 390,000 compounds, 0.56% hits; further: nearly all actives have a fitted effect of over 70% in size
#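 HP1-beta protein (50 nM final) preincubated 30 min at room temperature with biotinylated H3(1-18)K9me3 peptide (50 nM) in PBS pH 7.4, 0.01% Tween-20, then compound added for 30 min. AlphaScreen streptavidin donor/nickel chelate acceptor beads (10 ug/mL final), 30 min dark, luminescence read.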
# Numbers stand for hits; 0 = inactive; ? = inconclusive; - = no result shown; [ ] = another dose, or the depositor's remark. Most compounds without a hit are left out; they make up all but 10% or so of the library. The call rests on the fitted dose curve; in most records, active means well fitted curve in the direction sought with a large enough effect; inconclusive means small, poorly fitted or top-dose-only effect, or another doubt; inactive means no such curve, though single readings can be large; an effect the other way counts as inactive or inconclusive.
SMILES,BAZ2B inh,GLS inh,JMJD2A Tudor inh,G9a block,HP1b chromo inh
O=C(CCC(=O)OCC(=O)c1ccc(Cl)cc1Cl)Nc1cccc2cccnc12,0,0,0,-,0
Cc1c(C2=CCN(S(=O)(=O)c3ccc(Br)cc3)CC2)c2ccccc2n1C,?,0,0,39.8µM,0
COC(=O)C1=C(O)/C(=C\c2ccc(CNS(=O)(=O)c3ccccc3)o2)N=C1C,0,0,?,?,0
O=S(=O)(/N=C(/NC(=S)Nc1ccccc1)c1ccccc1)c1ccc(Cl)cc1,0,0,0,11µM,?
O=S(=O)(c1ccc2c(c1)CCC2)N1CCN(c2nc(-c3ccccc3)nc3ccccc23)CC1,-,-,0,-,0
C=CCOc1ccc(/C=C\c2nc(O)c([N+](=O)[O-])c(=O)[nH]2)cc1OC,0,0,0,79µM,0
C=C1CCC[C@]2(C)C[C@H]3OC(=O)C(CNCCN(C)C)[C@H]3CC12 (some centres undefined),0,0,0,0[12.7 µM],0
CC1CN(c2ccc([N+](=O)[O-])c(NCCOc3ccc(Cl)cc3)c2)CC(C)N1 (centres undefined),11µM,0,32µM,45µM,?
CCn1c(CNC(=O)c2cccs2)n[nH]c1=S,0,0,8.9µM,?,?
CCC(C)Sc1cc(-c2nc3ccc(C)cn3c2NCc2ccccc2)ccc1OC (centres undefined),-,0,56µM,-,?
O=C(CCS(=O)(=O)c1ccc(F)cc1)Nc1nc(-c2ccncc2)cs1,0,?,0,7.9µM,?
COc1ccc(OC)c(Nc2nc(NCc3ccco3)c3ccccc3n2)c1,39.8µM,0,50.1µM,?,?
O=C(NC(=S)Nc1ccccc1N1CCOCC1)c1ccc(Br)cc1,?,0,?,?,0
O=C(Oc1c(CN2CCOCC2)cc(Cl)c2cccnc12)c1ccccc1Cl,11µM,?,50µM,0,0
CCCSc1nnc(NC(=O)CSc2nc3[nH]c(=O)cc(O)c3s2)s1,0,0,0,?,0
Cc1ccc(Cl)cc1N1CCN(C(=O)C2CCN(S(=O)(=O)c3cccc4nonc34)CC2)CC1,0,0,0,?,0
COC(=O)c1sc(S(=O)(=O)NCC(=O)O)c(C(=O)OC)c1C,?,0,0,71µM,0
CC1CCCC(C)N1S(=O)(=O)c1ccc(NC(=O)CNC2CCCC2)cc1 (centres undefined),0,0,0,45µM,0
COc1ccc(C)cc1S(=O)(=O)NCC(c1cccnc1)N1CCc2ccccc2C1 (centres undefined),?,0,0,?,0
C=CCn1c(=O)c(C(=O)NCCNCC)c(O)c2ccccc21,?,0,0,?,0
C#CCOCCOCCOCCNc1nc(N2CCN(C(=O)[C@H](CCCCN)n3cc([C@@H](N)C(C)CC)nn3)CC2)nc(N2CCN(C(=O)[C@H](CCCCN)n3cc([C@@H](N)CC(C)C)nn3)CC2)n1 (some centres undefined),71µM,0,?,?,0
Cc1cc(S(=O)(=O)N2CCOCC2)ccc1OCC(=O)N1CCCC1,0,0,0,0,0
CC(C)OCCCNC(=O)Cn1ccc2cc(S(=O)(=O)N3CCCCCC3)ccc21,0,0,0,0,0
Cc1ccc(NC(=O)Cn2nc(-c3ccco3)ccc2=O)cc1Cl,0,0,0,11.2µM,0
CN(C)c1ccc(N/C(=N\S(=O)(=O)c2cccs2)c2ccccc2)cc1,45µM,0,45µM,4.5µM,?
SMILES,BAZ2B inh,GLS inh,JMJD2A Tudor inh,G9a block,HP1b chromo inh
O=c1c2ccccc2nc2ccc(NCc3ccco3)nn12,?,0,0,0,0
CCCCCOc1ccc(/C(C)=N/NC2=NCCN2)cc1,0,0,0,0,0
Cn1cccc1/C=C1\SC(=S)N(NC(=O)c2ccccc2)C1=O,40µM,0,?,?,?
COc1cccc(C2Nc3ccc4ccccc4c3C3=C2C(=O)CC(C)(C)C3)c1OCC(=O)O (centres undefined),0,12.6µM,0,0,0
CNC(=S)N(C)c1ccccc1,0,0,0,0,0
CC(C)NS(=O)(=O)c1ccc(CCC(=O)Nc2cc(Cl)ccc2Oc2ccccc2)cc1,0,0,0,0,0
Cc1ccc(N2C(=O)C3C(C2=O)C(C(=O)c2ccc(Cl)cc2)N2CCCC32)cc1 (centres undefined),?,0,0[11.4 µM],?,0
Cc1ccc(CN2CCN(/N=C/C(Br)=C\c3ccccc3)CC2)cc1,32µM,0,?,-,0
COc1cc(OC)c(CN2CCN(c3ccc(F)cc3)CC2)cc1Br,50µM,0,2.5µM,35µM,0
CC(Oc1ccc2c(-c3ccccc3)cc(=O)oc2c1)C(=O)N1CCC[C@@H]1C(N)=O (some centres undefined),0,0,0,-,0
CN1C(=O)/C(=C\c2ccncc2)SC1=Nc1ccccc1,?,0,?,?,0
CCN(CC)C(=O)COC(=O)C1CCN(S(=O)(=O)c2ccc3c(c2)OCCO3)CC1,0,0,0,0,0
COc1ccc2cc(CCNC(=O)c3ccco3)c(=O)[nH]c2c1,0,0,0,45µM,0
CC(=O)Nc1ccc(S(=O)(=O)Oc2ccc(C(=S)N3CCC(O)CC3)cc2)cc1,0,0,0,18µM,0
Oc1[nH]c2ccccc2c1N=Nc1ccccc1,?,0,0,0[12.7 µM],0
COc1cc2c(c(OC)c1OC)-c1c(cc3c(c1OC)OCO3)CC(C)C(C)(O)C2 (centres undefined),-,0,-,-,-
COc1cccc(CNC(=O)c2cccc(S(=O)(=O)N3CCN(c4ccc(F)cc4)CC3)c2)c1,0,0,0,0[2.33 µM],0
O=C(CCn1c(=O)oc2ccccc21)NCCCN1CCOCC1,0,0,0,0,0
CC1(C)CC2(CCO1)N1CC3(C)CN2CC(C)(C1)C3O (centres undefined),0,0,0,0[12.7 µM],0
O=C(COc1ccccc1)NC(NC(=S)Nc1ccccc1C(=O)O)C(Cl)(Cl)Cl (centres undefined),0,0,32µM,?,?
CCOc1ccccc1NC(=O)CSc1ncnc2c1oc1ccccc12,0,0,0,0,0
